Shown are actives, neighbours in structure and some others; about 3.7% of the full set was active somewhere.
ATXN viability = cell viability loss in ATXN counter-screen. S2 cells (HEK-293 line with an ATXN2-luciferase reporter) viability, CellTiter-Fluor protease fluorescence, 24 h. Potency, µM (top dose mostly 56.7 µM), most hits filed as cytotoxic. 400,000 tested, 0.49% active. AID 651635; note: nearly all actives have a fitted effect of over 40% in size
TGFb SMAD3 inh = inhibitors of TGF-b signaling. 410,000 tested, 1.2% active. HepG2 CAGA-GFP TGF-b/SMAD3 reporter, GFP fluorescence, 18 h; TGF-beta stimulated, 500 pg/mL final. Potency, µM (series often up to 46.1 µM), for the others: at the top dose activity, negative = inhibition, most hits filed as inhibitors; note: % is set by controls: 0 for no effect and ±100 for the full control effect; nearly all actives have a fitted effect of over 65% in size
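HEPG2 CAGA-GFP cells (1000/well, DMEM with 1% FBS) were pre-incubated 2 h at 37 degrees C, given compound by pin tool, then stimulated with TGF-beta at 500 pg/mL final for 18 h before per-cell GFP fluorescence imaging.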
GLP1R inv ag = GLP-1 receptor (human) inverse agonism; 410,000 tested, 1.6% active; HEK293 GLP-1R CRE-luciferase, luminescence, 24 h; GLP-1R form is constitutively active; Potency, µM (highest dose often 38.3 µM), without a hit: top-dose activity change, negative = inhibition, hits mostly inhibitors; P43220; AID 624417; note: % is set by controls: 0 for no effect and ±100 for the full control effect; nearly all actives have a fitted effect of over 55% in size
Target sequence (P43220 whole entry, looked up): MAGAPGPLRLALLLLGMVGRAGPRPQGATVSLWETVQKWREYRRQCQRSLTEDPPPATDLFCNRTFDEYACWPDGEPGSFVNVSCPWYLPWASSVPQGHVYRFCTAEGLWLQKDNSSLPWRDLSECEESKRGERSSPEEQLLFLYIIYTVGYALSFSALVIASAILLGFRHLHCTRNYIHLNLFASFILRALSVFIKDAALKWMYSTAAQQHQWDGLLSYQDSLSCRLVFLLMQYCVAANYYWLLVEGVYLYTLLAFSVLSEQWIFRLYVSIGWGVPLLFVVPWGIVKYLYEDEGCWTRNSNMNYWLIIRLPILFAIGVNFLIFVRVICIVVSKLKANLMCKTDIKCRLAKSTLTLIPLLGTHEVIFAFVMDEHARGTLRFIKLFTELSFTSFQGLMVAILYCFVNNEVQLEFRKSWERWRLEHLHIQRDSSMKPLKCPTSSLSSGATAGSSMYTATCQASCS
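qHTS in 1536-well format: reporter HEK293 cells expressing constitutive GLP-1R activity in DMEM + 10% Nu serum, 24 hr with compounds at 37 deg C, luminescence read after 12 min with detection reagent.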
HepG2 viability = kills HepG2 cells in TGF-b inhibitor counter-screen. Potency, µM (titrated, usually from 46.1 µM), inactives show top-dose activity change, negative = cytotoxicity, hits mostly cytotoxic. 410,000 tested, 0.76% active. HepG2 CAGA-GFP viability, ATP luminescence, 18 h
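CellTiter-Glo luminescence gave cytotoxicity after 18 hours at 37 degrees C. The cells were HepG2 CAGA-GFP in 1% FBS DMEM, stimulated with 500 pg/mL TGF-beta after compound addition. %Activity was normalised to no-cell wells (complete cell-killing) and DMSO (no toxicity), and curves were fitted and classified.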
GLP-1R agonist = agonists of human GLP-1 receptor | 380,000 tested, 0.007% active | Potency, µM (top dose mostly 45.6 µM), for the others: top-dose activation, most hits filed as activators | HEK293 GLP-1R CRE-luciferase, luminescence, 4-6 h; cells express a hypersensitive GLP-1R form | AID 624172; note: % of control where 0% means no effect
ATXN2 expr inh = reduces ATXN2 reporter expression in HEK-293 cells | HEK-293 ATXN2-luciferase reporter, luminescence, 24 h | Potency, µM (doses to about 57 µM), without a hit: at the highest dose activity change, negative = inhibition, most hits filed as inhibitors | 360,000 tested, 0.72% active | AID 1745845; note: % is set by controls: 0 for no effect and ±100 for the full control effect; nearly all actives have a fitted effect of over 55% in size
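ATXN2-luciferase reporter cells (luciferase flanked by upstream and downstream ATXN2 gene portions) were treated 24 h at 37 °C with compounds at up to 57 uM. SteadyGlo luminescence gave expression; GF-AFC fluorescence gave viability.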
* hit, by the source's call; i = inactive; ? = inconclusive; nt = no result given; ! = not active in a repeat; [ ] = dose if it differs, or a comment. Calls come from the whole dose curve; as a rule, active = well fitted curve in the direction sought with a large enough effect; inconclusive = small, poorly fitted or top-dose-only effect, or another doubt; inactive = no such curve, though single readings can be large; an effect the other way counts as inactive or inconclusive. Potency is the fitted concentration of half-maximal effect.

SMILES	ATXN viability	TGFb SMAD3 inh	GLP1R inv ag	HepG2 viability	GLP-1R agonist	ATXN2 expr inh
O=C(CCCl)NCc1ccccc1	i	nt	nt	nt	nt	-2%
Cc1ccc(S(=O)(=O)NCC(NCc2ccc(F)cc2)c2ccccc2)cc1 (stereo not drawn)	?	-4%	11µM*	-6%	-3%	-3%
O=C(Nc1ccccc1)c1ccc2c(c1)OCCO2	?	8%	-13%	-42%	-2%	16%
COc1ccc(-c2c(C3C4C=CCCC4(C)C(=O)N3Cc3ccccc3)ccc3ccccc23)cc1 (stereo not drawn)	nt	-13%	nt	0%	nt	nt
CC(C(=O)Nc1ccc2c(c1)OCO2)N(c1ccc(Cl)cc1)S(C)(=O)=O (stereo not drawn)	i	2%	10µM*	-6%	-6%	-20%
COc1ccc(Cl)cc1NC(=O)CSc1nc(=O)n(CCN(C)C)c2c1CCCC2	i	-2%	11µM*	-58%	-1%	-9%
Cc1c(Cl)cccc1NC(c1ccc(F)cc1)c1nnc(-c2ccccc2)o1 (stereo not drawn)	i	-26%	8.9µM*	-23%	nt	-7%
Cc1ccc(S(=O)(=O)N2[C@@H](c3ccc(C(C)(C)C)cc3)C(C(=O)O)=CC[C@H]2c2ccc(Cl)cc2)cc1	?	?	?	-109%	-3%	?
CC(SCc1ccccc1)C(=O)N/N=C/c1ccc2c(c1)OCO2 (stereo not drawn)	?	4%	?	-8%	-3%	5%
Cc1ccc(S(=O)(=O)N2CCCCC2)cc1NC(=O)COC(=O)C1(C)CC1(Cl)Cl (stereo not drawn)	i	0%	7.9µM*	-3%	10%	?
COc1ccc(NC(=O)c2noc3c2CCC3)cc1	i	2%	?	-37%	-9%	-16%
CN(C)CCCNc1nc2cc(-c3cccc(C(F)(F)F)c3)sc2c(=O)n1C	32µM*	?	?	-93%	20%	20µM*
COc1ccc(/C=N/NC(=O)c2ccn[nH]2)cc1COc1ccc(Cl)cc1Cl	i	14µM*	?	-41%	-3%	-5%
CCn1c(SCc2ccccc2)nnc1C1CCN(S(=O)(=O)c2ccc(OC)cc2)CC1	i	0%	-22%	-22%	-5%	-29%
Cc1ccc(CNc2nc(CN3CCSCC3)nc3ccccc23)o1	i	nt	nt	nt	nt	nt
NC(=NCCCCCCN=C(N)/N=C(\N)Nc1ccc(Cl)cc1)/N=C(\N)Nc1ccc(Cl)cc1	32µM*!	?	?	-28%	-1%	20µM*!
Cc1cccc(C(O)(C(=O)NNc2ccc3ccccc3n2)c2cccc(C)c2)c1	i	-39%	4.5µM*	-19%	-4%	-6%
CN(C)c1cc(Nc2ccc(O)cc2)c([N+](=O)[O-])c2nonc12	?	6%	32%	-1%	1%	5%
CC(C)(C)c1cc(NCc2ccccn2)n2ncc(-c3ccccc3)c2n1	i	14µM*	-84%	-32%	26%	-34%
CCCCCCCCN1[C@@H](CC(=O)OC)c2ccc(/C=C/C(=O)OC)cc2S1(=O)=O	nt	-9%	nt	-12%	nt	nt
CCOC(=O)c1ccc(-c2ccc(/C=C(\C#N)c3nc4ccc(C)cc4[nH]3)o2)cc1	nt	nt	7%	3.2µM*	nt	nt
COc1ccc(C2C3C=CCCC3(C)C(=O)N2Cc2ccccc2)cc1Cl (stereo not drawn)	nt	14µM*	nt	-43%	nt	nt
N=c1n(CCO)c2ccccc2n1CCOc1ccc(Cl)cc1Cl	nt	?	?	11µM*	-3%	20µM*
O=C(O)c1c2c(nc3ccccc13)CCCC2	nt	-3%	nt	9%	nt	nt
COc1ccc(C(c2nnnn2Cc2ccc(F)cc2)N2CCN(c3ccccc3)CC2)cc1 (stereo not drawn)	i	33%	?	21%	-18%	-2%
SMILES	ATXN viability	TGFb SMAD3 inh	GLP1R inv ag	HepG2 viability	GLP-1R agonist	ATXN2 expr inh
Fc1ccccc1N=C1NN=C(c2ccccc2)CS1	?	?	-17%[0.307 µM]	-46%	-4%	-29%
Cc1cc(C)c(C(=O)Nc2ccc3c(c2)OCCO3)c(C)c1	i	-1%	?	13%	-5%	nt
Cc1ccc(C)c(N=Nc2ccc(O)c3ncccc23)c1	?	1%	?	-16%	-8%	?
C=CCN(c1ccccc1)S(=O)(=O)c1cccc(C(=O)NC2CCN(Cc3ccccc3)CC2)c1	i	?	13µM*	-22%	-1%	?
Cc1ccc(-c2nc(C(=O)NCC3CCCO3)cc3c2[nH]c2ccccc23)cc1 (stereo not drawn)	?	-5%	?	-31%	-5%	?
CCN(CC)S(=O)(=O)c1cccc(C(=O)N[C@H](C(=O)NCc2ccc(Cl)cc2)C(C)C)c1	i	-15%	13µM*	-37%	-2%	-11%
CN(C[C@H](Cc1ccccc1)N(C[C@@H](CC1CCCCC1)N(CCc1ccccc1)N=O)N=O)N=O	i	?	10%	3%	0%	2%
c1ccc(-n2ncc3c(N4CCCCC4)ncnc32)cc1	i	-4%	4µM*	-26%	-5%	13µM*
O=C1NC(c2ccccc2Cl)Nc2ccccc21 (stereo not drawn)	i	3%	-26%	-36%	-8%	-15%
O=C(C1=COCCO1)N1CCN(C(c2ccccc2)c2ccccc2)CC1	i	-4%	10µM*	3%	3%	0%
COc1ccccc1Cn1ccn(Cc2c(F)cccc2Cl)c(=O)c1=O	nt	?	0%	-23%	nt	nt

Screening results from PubChem BioAssay.
